± gives the standard deviation of the averaged measurements.
What was measured:
DLD1 [1] = assay: cell viability (CellTiter-Glo) relative to plate median (fraction of plate median); higher = more viable cells; settings: 5 µM; treatment time 24 h; reporter: 7TFP
Method in brief: (§1)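 Library compounds, at a final 5 µM, stayed on reporter cells for 24 h. The cells were colorectal cancer lines stably transduced with lentiviral TCF/Wnt firefly luciferase reporters, seeded in 384-well plates 24 h before dosing. Firefly luciferase or CellTiterGlo luminescence from parallel plates was normalised to the plate median in webcellHTS2 (additive, no log transformation), and two independent replicates were averaged.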

HCT116 = assay: as above; settings: 5 µM; treatment time 24 h; reporter: TCF4/Wnt
Method in brief: as §1

SW480 [2] = assay: as above; settings: 5 µM; treatment time 24 h; reporter: 7TFP
Method in brief: as §1

DLD1 [3] = assay: TCF/Wnt firefly luciferase reporter signal relative to plate median (fraction of plate median); higher = higher Wnt reporter signal; settings: 5 µM; treatment time 24 h; reporter: 7TFP
Method in brief: as §1

SW480 [4] = assay: as above; settings: 5 µM; treatment time 24 h; reporter: 7TFP
Method in brief: as §1

Row | Structure (SMILES) | cell viability (DLD1 [1]) | cell viability (HCT116) | cell viability (SW480 [2]) | TCF/Wnt firefly luciferase reporter signal (DLD1 [3]) | TCF/Wnt firefly luciferase reporter signal (SW480 [4])
1 | CC[C@H](C)C(=O)O[C@H]1C[C@@H](C)C=C2C=C[C@H](C)[C@H](CC[C@@H]3C[C@@H](O)CC(=O)O3)[C@H]21 | 1.02 ± 0.086 | 1.06 ± 0.028 | 1.035 ± 0.0071 | 1.02 ± 0.079 | 1.07 ± 0.021
2 | Cc1c2oc3c(C)ccc(C(=O)N[C@@H]4C(=O)N[C@H](C(C)C)C(=O)N5CCC[C@H]5C(=O)N(C)CC(=O)N(C)[C@@H](C(C)C)C(=O)O[C@@H]4C)c3nc-2c(C(=O)N[C@@H]2C(=O)N[C@H](C(C)C)C(=O)N3CCC[C@H]3C(=O)N(C)CC(=O)N(C)[C@@H](C(C)C)C(=O)O[C@@H]2C)c(N)c1=O | 1.06 ± 0.071 | 0.601 ± 0.18 | 1.31 ± 0.035 | 0.612 ± 0.11 | 0.802 ± 0.039
3 | O=C(CCCN1CCC(O)(c2ccc(Cl)cc2)CC1)c1ccc(F)cc1 | 1 ± 0.021 | 1.075 ± 0.0071 | 0.995 ± 0.078 | 1.08 ± 0.035 | 1.05 ± 0.064
4 | COc1ccccc1OCC(O)CN1CCN(CC(=O)Nc2c(C)cccc2C)CC1 (stereo not given) | 0.977 ± 0.018 | 0.927 ± 0.018 | 0.944 ± 0.013 | 1.04 ± 0.028 | 0.881 ± 0.0092
5 | CN[C@@H]1[C@H](O)[C@H](NC)[C@H]2O[C@@]3(O)C(=O)C[C@@H](C)O[C@H]3O[C@@H]2[C@H]1O | 1.04 ± 0.08 | 1.004 ± 0.0085 | 0.978 ± 0.025 | 1.24 ± 0.18 | 1.09 ± 0.13
6 | CN(C)/N=N/c1[nH]cnc1C(N)=O | 0.982 ± 0.015 | 0.986 ± 0.02 | 0.971 ± 0.0099 | 1.06 ± 0.11 | 1.06 ± 0.11
7 | O=C1c2ccccc2C(=O)C1c1ccccc1 | 1.02 | 1.02 ± 0.048 | 1.02 | 1.12 ± 0.014 | 1.15 ± 0.071

— the supplement of paper PMC6522484
